Reference: PubChem BioAssay (NCI)
About 83,000 compounds went through this panel and 20% of them were active in at least one assay; those are over-represented in the sample as a whole.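 A percent growth of 40 corresponds to 60% growth inhibition; 0 means no net growth; -100 means all cells died. Active threshold: below 10.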 Calls of active or inactive are those of the source.

Columns and labels:
Test in all cases: NCI-60 one-dose screen, 48 h (100 = growth as untreated, 0 = no growth, -100 = all killed)
Conditions in all cases: 10 µM unless noted
HCT-15 colon = tested on: HCT-15 colon
HT29 colon = tested on: HT29 colon
SNB-75 CNS = tested on: SNB-75 CNS
SNB-19 CNS = tested on: SNB-19 CNS
U251 CNS = tested on: U251 CNS
PC-3 prostate = tested on: PC-3 prostate
SK-MEL-5 melanoma = tested on: SK-MEL-5 melanoma
UACC-62 melanoma = tested on: UACC-62 melanoma
LOX IMVI melanoma = tested on: LOX IMVI melanoma
SK-MEL-2 melanoma = tested on: SK-MEL-2 melanoma
EKVX NSCLC = tested on: EKVX NSCLC
SN12C renal = tested on: SN12C renal
UO-31 renal = tested on: UO-31 renal
TK-10 renal = tested on: TK-10 renal
ACHN renal = tested on: ACHN renal
CAKI-1 renal = tested on: CAKI-1 renal
A498 renal = tested on: A498 renal
MOLT-4 leukemia = tested on: MOLT-4 leukemia
SK-MEL-28 melanoma = tested on: SK-MEL-28 melanoma
CCRF-CEM leukemia = tested on: CCRF-CEM leukemia

Measured: growth

O=C1/C(=C/c2ccccc2Br)COc2ccc(O)c(O)c21
inactive: HT29 colon 47.6% | SNB-75 CNS 23.2% | SNB-19 CNS 27% | PC-3 prostate 15.6% | SK-MEL-5 melanoma 46.9% | SK-MEL-2 melanoma 48.8% | EKVX NSCLC 61.7% | TK-10 renal 29.5% | CAKI-1 renal 22.2% | A498 renal 116%
active: HCT-15 colon -1.56% | U251 CNS 4.99% | UACC-62 melanoma 6.99% | LOX IMVI melanoma -76% | SN12C renal -67.6% | UO-31 renal -92.1% | ACHN renal -44.9% | MOLT-4 leukemia 2.79%

O=Cc1ccc([N+](=O)[O-])s1
inactive: HCT-15 colon 48.7% | HT29 colon 55.4% | SNB-75 CNS 85.8% | SNB-19 CNS 91.4% | U251 CNS 89.6% | PC-3 prostate 92.6% | SK-MEL-5 melanoma 102% | UACC-62 melanoma 80.2% | LOX IMVI melanoma 85.8% | SK-MEL-28 melanoma 99.5% | SK-MEL-2 melanoma 107% | SN12C renal 84.1% | UO-31 renal 89.8% | TK-10 renal 112% | ACHN renal 90.8% | A498 renal 94.5% | CCRF-CEM leukemia 88.2% | MOLT-4 leukemia 88.3%

CN1CCN(C(=O)OCc2ccc3c(Cl)cc(Cl)c(O)c3n2)CC1
inactive: HCT-15 colon 22.8% | HT29 colon 103% | SNB-75 CNS 70.7% | SNB-19 CNS 53.3% | U251 CNS 36.6% | PC-3 prostate 44.1% | SK-MEL-5 melanoma 49.6% | UACC-62 melanoma 60% | LOX IMVI melanoma 49.3% | SK-MEL-28 melanoma 67.1% | SK-MEL-2 melanoma 76% | SN12C renal 56.9% | UO-31 renal 34% | TK-10 renal 105% | ACHN renal 45% | CAKI-1 renal 55.1% | A498 renal 106% | CCRF-CEM leukemia 40.5%
active: MOLT-4 leukemia 8.31%

O=C1c2cccc(NCCN=Cc3cc(O)ccc3O)c2C(=O)c2c(NCCN=Cc3cc(O)ccc3O)cccc21
active: HT29 colon -22.1% | SNB-75 CNS -22% | SNB-19 CNS -22.4% | U251 CNS -43.8% | PC-3 prostate -38.4% | SK-MEL-5 melanoma 4.84% | UACC-62 melanoma 5.11% | LOX IMVI melanoma -44.9% | SK-MEL-28 melanoma -30.9% | SN12C renal -24.7% | UO-31 renal -18% | TK-10 renal -12.1% | CAKI-1 renal -37.1% | A498 renal -48.6% | CCRF-CEM leukemia -58.7% | MOLT-4 leukemia -53.1%
inactive: HCT-15 colon 23.2% | SK-MEL-2 melanoma 20.9%

CCN1C(=O)N(CC)C2C1NN=c1s/c(=C\c3cccc([N+](=O)[O-])c3)c(=O)n12 (stereo not given)
active: HT29 colon 5.6% | SK-MEL-5 melanoma -5.71%
inactive: HCT-15 colon 11.6% | SNB-75 CNS 22% | SNB-19 CNS 31.5% | U251 CNS 13.7% | PC-3 prostate 33.7% | UACC-62 melanoma 32.5% | LOX IMVI melanoma 16.7% | SK-MEL-28 melanoma 61.4% | SK-MEL-2 melanoma 43.4% | SN12C renal 25.5% | UO-31 renal 41.1% | TK-10 renal 69.6% | ACHN renal 32.9% | A498 renal 13% | CCRF-CEM leukemia 10.8% | MOLT-4 leukemia 15.6%

N#Cc1c(NC(=O)c2ccccc2)sc2c1CCC(=O)C2
inactive: HT29 colon 14.1% | SNB-19 CNS 19.1% | U251 CNS 13.4% | PC-3 prostate 12% | SK-MEL-28 melanoma 17.5% | SK-MEL-2 melanoma 13.6% | SN12C renal 11.6% | TK-10 renal 39.5% | A498 renal 78.3%
active: HCT-15 colon -3.43% | SNB-75 CNS -6.39% | SK-MEL-5 melanoma -75.8% | UACC-62 melanoma 1.83% | LOX IMVI melanoma 6.26% | UO-31 renal -16.4% | ACHN renal 5.88% | CAKI-1 renal -27.3% | CCRF-CEM leukemia 7.52% | MOLT-4 leukemia 8.12%

O=S(=O)(Nc1cc(Br)c(O)c2ccccc12)c1ccc(F)cc1
active: LOX IMVI melanoma 0.868% | MOLT-4 leukemia -40.3%
inactive: HCT-15 colon 86.8% | HT29 colon 113% | SNB-75 CNS 100% | SNB-19 CNS 108% | U251 CNS 35.4% | PC-3 prostate 32% | SK-MEL-5 melanoma 48.9% | UACC-62 melanoma 54.2% | SK-MEL-28 melanoma 81.1% | SK-MEL-2 melanoma 87.8% | SN12C renal 49.3% | UO-31 renal 48.5% | TK-10 renal 123% | ACHN renal 71.2% | CAKI-1 renal 80.5% | A498 renal 89.9% | CCRF-CEM leukemia 11%

Cc1cccc(Cl)c1NC(=O)c1ccc2nc(NC(=O)NCCN(C)C)sc2c1
inactive: HCT-15 colon 99.3% | HT29 colon 80.1% | SNB-75 CNS 23.7% | SNB-19 CNS 105% | U251 CNS 80.4% | PC-3 prostate 62.2% | SK-MEL-5 melanoma 67.3% | UACC-62 melanoma 97.3% | LOX IMVI melanoma 91.5% | SK-MEL-2 melanoma 103% | EKVX NSCLC 104% | SN12C renal 92% | UO-31 renal 90.1% | TK-10 renal 111% | ACHN renal 92.9% | CAKI-1 renal 95.1% | A498 renal 90.7% | CCRF-CEM leukemia 79.4% | MOLT-4 leukemia 80.2%

O=C(Cn1c(-c2ccc([N+](=O)[O-])cc2)nc2ccccc21)NNC(=O)c1cccnc1
inactive: HCT-15 colon 80.9% | HT29 colon 77.2% | SNB-75 CNS 53.3% | SNB-19 CNS 86.5% | U251 CNS 77.9% | PC-3 prostate 69% | SK-MEL-5 melanoma 83.8% | UACC-62 melanoma 66.2% | LOX IMVI melanoma 65.3% | SK-MEL-2 melanoma 103% | EKVX NSCLC 73.2% | SN12C renal 78.9% | UO-31 renal 65.6% | TK-10 renal 126% | ACHN renal 84.4% | CAKI-1 renal 71.2% | A498 renal 65.1% | CCRF-CEM leukemia 75.6% | MOLT-4 leukemia 79.3%

CN1C(=O)/C(=C/c2cn(-c3ccccc3)nc2-c2ccccc2)SC1=S
inactive: HCT-15 colon 103% | HT29 colon 109% | SNB-75 CNS 101% | SNB-19 CNS 100% | U251 CNS 110% | PC-3 prostate 90.2% | SK-MEL-5 melanoma 98% | UACC-62 melanoma 86.7% | LOX IMVI melanoma 89.6% | SK-MEL-28 melanoma 105% | SK-MEL-2 melanoma 107% | SN12C renal 100% | UO-31 renal 92.2% | TK-10 renal 112% | ACHN renal 100% | CAKI-1 renal 89.1% | A498 renal 79.2% | CCRF-CEM leukemia 107% | MOLT-4 leukemia 114%

O=C1c2c(c3c4ccccc4[nH]c3c3ccc4ccccc4c23)C(=O)N1CCN1CCCCC1
active: CCRF-CEM leukemia 3.2% | MOLT-4 leukemia 7.16%
inactive: HCT-15 colon 25% | HT29 colon 11.8% | SNB-75 CNS 52.6% | SNB-19 CNS 42.4% | U251 CNS 10.8% | PC-3 prostate 53.3% | SK-MEL-5 melanoma 55.4% | UACC-62 melanoma 42.8% | LOX IMVI melanoma 30.2% | SK-MEL-28 melanoma 98.1% | SK-MEL-2 melanoma 90.5% | SN12C renal 22.6% | UO-31 renal 39.7% | TK-10 renal 87.4% | ACHN renal 12.7% | CAKI-1 renal 24.7% | A498 renal 45.7%

CC1Cc2c(Cl)ncnc2N(C)c2ccc(F)cc21 (stereo not given)
inactive: HCT-15 colon 106% | HT29 colon 90.6% | SNB-75 CNS 59.8% | SNB-19 CNS 104% | U251 CNS 89.7% | PC-3 prostate 87.5% | SK-MEL-5 melanoma 76.9% | UACC-62 melanoma 99.6% | LOX IMVI melanoma 92.3% | SK-MEL-2 melanoma 110% | EKVX NSCLC 87.6% | SN12C renal 106% | UO-31 renal 79.6% | TK-10 renal 98.9% | ACHN renal 103% | CAKI-1 renal 91% | A498 renal 101% | CCRF-CEM leukemia 95.6% | MOLT-4 leukemia 89.2%

C=C(C)[C@@H]1CC[C@]2(C(=O)NCCNCCN)CC[C@]3(C)[C@H](CC[C@@H]4[C@@]5(C)C/C(=C/c6ccncc6)C(=O)C(C)(C)[C@@H]5CC[C@]43C)[C@@H]12
inactive: HCT-15 colon 91.4% | HT29 colon 96% | SNB-75 CNS 78.1% | SNB-19 CNS 90.2% | U251 CNS 91.2% | PC-3 prostate 88.8% | SK-MEL-5 melanoma 96.3% | UACC-62 melanoma 86.6% | LOX IMVI melanoma 96% | SK-MEL-2 melanoma 108% | EKVX NSCLC 92.2% | SN12C renal 96.5% | UO-31 renal 83.5% | TK-10 renal 118% | ACHN renal 100% | CAKI-1 renal 85.6% | A498 renal 95.7% | CCRF-CEM leukemia 97.1% | MOLT-4 leukemia 82.9%

O=C1c2ccc3c4ccc5c6c(ccc(c7ccc(c2c37)C(=O)N1CCC[P+](c1ccccc1)(c1ccccc1)c1ccccc1)c64)C(=O)N(CCC[P+](c1ccccc1)(c1ccccc1)c1ccccc1)C5=O
active: CAKI-1 renal 0.659%
inactive: HCT-15 colon 67.9% | HT29 colon 26.4% | SNB-75 CNS 131% | SNB-19 CNS 42.4% | U251 CNS 22.3% | PC-3 prostate 56.1% | SK-MEL-5 melanoma 18.5% | UACC-62 melanoma 54.5% | LOX IMVI melanoma 17% | SK-MEL-28 melanoma 15.2% | SK-MEL-2 melanoma 98.7% | SN12C renal 70.5% | UO-31 renal 80.7% | TK-10 renal 141% | ACHN renal 104% | A498 renal 78.1% | CCRF-CEM leukemia 45.9% | MOLT-4 leukemia 46.1%

Cn1c(-c2ccc(Br)cc2)c(O)c(=O)c2c(F)cccc21
inactive: HCT-15 colon 23.9% | HT29 colon 36.6% | SNB-75 CNS 92.2% | SNB-19 CNS 52.8% | U251 CNS 34.3% | PC-3 prostate 105% | SK-MEL-5 melanoma 54.2% | UACC-62 melanoma 37.6% | LOX IMVI melanoma 40.2% | SK-MEL-2 melanoma 87.1% | EKVX NSCLC 56% | SN12C renal 68.8% | UO-31 renal 26.3% | TK-10 renal 42.4% | ACHN renal 37% | CAKI-1 renal 47.9% | A498 renal 62.3% | CCRF-CEM leukemia 94.1% | MOLT-4 leukemia 99%

COc1cc(NC(C)CCCNC(C)C)c2ncccc2c1OC (stereo not given)
inactive: HCT-15 colon 99.3% | HT29 colon 120% | SNB-75 CNS 87.6% | SNB-19 CNS 93% | U251 CNS 92% | PC-3 prostate 90.8% | SK-MEL-5 melanoma 97.9% | UACC-62 melanoma 85% | LOX IMVI melanoma 83.5% | SK-MEL-2 melanoma 90.8% | EKVX NSCLC 105% | SN12C renal 85.8% | UO-31 renal 57.7% | TK-10 renal 105% | ACHN renal 104% | CAKI-1 renal 88.2% | A498 renal 61.3% | CCRF-CEM leukemia 89.3% | MOLT-4 leukemia 98.4%
